Results reported in the supplement of paper PMC12645437, “Orthogonal IMiD-Degron Pairs Induce Selective Protein Degradation in Cells” (ACS Chemical Biology, 2025).
Over roughly 8,300 sequences, “log2 fold change of degron read counts, EGFP-low vs EGFP+ sorted cells (limma voom), compound-induced degradation” has its median near -1.1; the highest 2% begin near 3.2. What follows is part of a selection rich in the highest values, with near analogues and random picks from the rest.

T1: CRBN, Q96SW2
T1 chain: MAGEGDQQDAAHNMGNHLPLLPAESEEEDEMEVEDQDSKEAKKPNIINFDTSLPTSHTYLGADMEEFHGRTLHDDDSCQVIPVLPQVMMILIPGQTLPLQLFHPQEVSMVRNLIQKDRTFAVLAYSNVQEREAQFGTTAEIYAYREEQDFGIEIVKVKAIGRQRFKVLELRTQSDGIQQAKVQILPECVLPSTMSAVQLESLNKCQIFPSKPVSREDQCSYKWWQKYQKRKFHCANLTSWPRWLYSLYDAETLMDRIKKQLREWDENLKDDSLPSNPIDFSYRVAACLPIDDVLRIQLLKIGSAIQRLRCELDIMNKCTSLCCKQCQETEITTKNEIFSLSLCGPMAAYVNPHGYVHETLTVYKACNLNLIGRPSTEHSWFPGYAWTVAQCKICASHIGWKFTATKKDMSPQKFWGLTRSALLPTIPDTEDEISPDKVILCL


Target: T1, CRBN, Q96SW2
Assay: log2 fold change of degron read counts, EGFP-low vs EGFP+ sorted cells (limma voom), compound-induced degradation; higher = more compound-induced degradation of the degron-EGFP fusion; degrons are variants of IKZF1/3 zinc finger 2; compound dose not given here
Conditions: Jurkat, 18 h
[1] = compound: compound 19 (5-tert-butyl-thalidomide)
[2] = compound: compound 22 (5-morpholino-thalidomide)
[3] = compound: compound 33 (diphenyl IMiD analogue)
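Also: pooled lentiviral library of zinc finger degron-EGFP fusions in mCherry-positive Jurkat cells, FACS-sorted after compound exposure, with degron abundance counted by next-generation sequencing.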

| Sequence | log2 fold change of degron read counts [1] | log2 fold change of degron read counts [2] | log2 fold change of degron read counts [3] | log2 fold change of degron read counts (compound: thalidomide) |
| --- | --- | --- | --- | --- |
| FHCNQCGRVFTQKGNLLRHIKL [46F_47H_49N_50Q_52G_53R_54V_55F_67L_, Q9UKT9] | -1.76 | -2.76 | -1.72 | -1.87 |
| FTCPQCGAAFTQKGNLLRHIKL [46F_47T_49P_50Q_52G_53A_54A_55F_67L_, Q9UKT9] | -0.476 | 0.413 | 1.73 | 0.798 |
| FRCEVCGAMFTQKGNLLRHIKL [46F_47R_49E_50V_52G_53A_54M_55F_67L_, Q9UKT9] | -0.953 | -0.985 | 0.652 | 0.605 |
| FYCDICGAKFTQKGNLLRHIKL [46F_47Y_49D_50I_52G_53A_54K_55F_67L_, Q9UKT9] | 3.2 | 3.32 | 0.608 | -0.632 |
| FQCDICGAKFTQKGNLLRHIKL [46F_47Q_49D_50I_52G_53A_54K_55F_67L_, Q9UKT9] | -0.69 | 2.25 | -0.885 | 3.28 |
| FTCDICGAKFTQKGNLLRHIKL [46F_47T_49D_50I_52G_53A_54K_55F_67L_, Q9UKT9] | -0.131 | 0.993 | -1.38 | 0.963 |
| FMCDICGAKFTQKGNLLRHIKL [46F_47M_49D_50I_52G_53A_54K_55F_67L_, Q9UKT9] | -0.74 | -1.21 | -0.567 | -0.432 |
| FWCDICGAKFTQKGNLLRHIKL [46F_47W_49D_50I_52G_53A_54K_55F_67L_, Q9UKT9] | 3.22 | 3.7 | 0.265 | -0.173 |
| FICDICGAKFTQKGNLLRHIKL [46F_47I_49D_50I_52G_53A_54K_55F_67L_, Q9UKT9] | -1.2 | 1.29 | -0.575 | 0.898 |
| FLCDICGAKFTQKGNLLRHIKL [46F_47L_49D_50I_52G_53A_54K_55F_67L_, Q9UKT9] | -0.855 | -1.86 | -1.23 | 0.0222 |
| FECDICGAKFTQKGNLLRHIKL [46F_47E_49D_50I_52G_53A_54K_55F_67L_, Q9UKT9] | -0.727 | -2.12 | -2.83 | 0.61 |
| FNCDICGAKFTQKGNLLRHIKL [46F_47N_49D_50I_52G_53A_54K_55F_67L_, Q9UKT9] | 0.554 | -1.18 | -2.65 | -2.02 |
| FCCDICGAKFTQKGNLLRHIKL [46F_47C_49D_50I_52G_53A_54K_55F_67L_, Q9UKT9] | 1.97 | 1.65 | -1.18 | 0.858 |
| FFCDICGAKFTQKGNLLRHIKL [46F_47F_49D_50I_52G_53A_54K_55F_67L_, Q9UKT9] | 3.35 | 3.15 | 0.231 | -0.76 |
| FKCDICGAKFTQKGNLLRHIKL [46F_47K_49D_50I_52G_53A_54K_55F_67L_, Q9UKT9] | -2.45 | -3.31 | -3.09 | -2.29 |
| FNCDVCGAHFTQKGNLLRHIKL [46F_47N_49D_50V_52G_53A_54H_55F_67L_, Q9UKT9] | -0.166 | -1.87 | -1.95 | -2.36 |
| FLCPQCGAPFTQKGNLLRHIKL [46F_47L_49P_50Q_52G_53A_54P_55F_67L_, Q9UKT9] | -1.51 | -0.398 | 0.89 | 0.718 |
| LRCNQCGFVCTQKGNLLRHIKL [46L_47R_49N_50Q_52G_53F_54V_55C_67L_, Q9UKT9] | -1.27 | -2.74 | -1.29 | -1.39 |
